Some test systems named below: HCT-15 colon; HT29 colon; SNB-75 CNS; SNB-19 CNS; U251 CNS; SK-MEL-5 melanoma; UACC-62 melanoma; LOX IMVI melanoma; SK-MEL-28 melanoma; SK-MEL-2 melanoma; EKVX NSCLC; SN12C renal; UO-31 renal; TK-10 renal; ACHN renal; CAKI-1 renal; A498 renal; CCRF-CEM leukemia; MOLT-4 leukemia; PC-3 prostate.
Holding throughout (test): NCI-60 one-dose screen, 48 h (100 = growth as untreated, 0 = no growth, -100 = all killed)
Conditions in all cases: 10 µM unless noted

This is part of a sample that, as a whole, favours compounds with a hit. Of some 83,000 tested, about 20% had one in any assay.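 Cell lines were cultured in 96-well plates, exposed to a single compound concentration, and assessed for percent growth 48 hours later.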 Values without a mark were called inactive. Activity calls are given as the source filed them. The calls were made as follows: active = growth percent below 10; inactive = the rest.

Regarding `O=C(CI)NC1Oc2ccccc2-c2oc(=O)c(-c3ccccc3)cc21` (stereo not given), the growth was -83% (active) with HCT-15 colon; -55% (active) in the assay with HT29 colon; -20.9% (active) in the assay on SNB-75 CNS; 80.8% in the assay with SNB-19 CNS; -48.6% (active) with U251 CNS; 85.5% in the assay on SK-MEL-5 melanoma. The growth in the assay on UACC-62 melanoma was -22.8% (active); in the assay with LOX IMVI melanoma it was -82.8% (active); in the assay with SK-MEL-28 melanoma it was 46.3%; in the assay on SK-MEL-2 melanoma, -16.4% (active); in the assay with EKVX NSCLC, 70.4%; in the assay on SN12C renal, -71.2% (active). For the same compound, the growth in the assay on UO-31 renal is -94.7% (active); in the assay on TK-10 renal it was -73.5% (active); with ACHN renal, -91.3% (active); in the assay on CAKI-1 renal it was -100% (active); in the assay with A498 renal, 82.1%; in the assay with CCRF-CEM leukemia, -23.4% (active). For the same compound, the growth in the assay with MOLT-4 leukemia was -25.8% (active).

With `CCn1cc(C(=O)N/N=C/c2cccs2)c(=O)c2cc(F)c(N3CCNC(C)C3)c(F)c21` (stereo not given), the growth in the assay with HCT-15 colon is 25%; in the assay with HT29 colon, -76.7% (active); with SNB-75 CNS, 88.5%; in the assay on SNB-19 CNS it was 73%; with U251 CNS, 53.3%; in the assay on SK-MEL-5 melanoma, 69.8%. In addition, the growth was 96.5% with UACC-62 melanoma; -84.1% (active) in the assay on LOX IMVI melanoma; 89.9% in the assay on SK-MEL-28 melanoma; 103% in the assay on SK-MEL-2 melanoma; 34.1% with EKVX NSCLC; 70% in the assay on SN12C renal. In addition, the growth was 66.8% in the assay on UO-31 renal; 83.9% in the assay with TK-10 renal; 87.2% with ACHN renal; 46.5% with CAKI-1 renal; 104% in the assay on A498 renal; 67.2% in the assay with CCRF-CEM leukemia. The growth with MOLT-4 leukemia is 75.1%.

For `CN(C)CCNc1nc2c3cc(Cl)ccc3nn2c2ccccc12`, the growth in the assay on HCT-15 colon is 41.2%; in the assay on HT29 colon it was 21.4%; in the assay with SNB-75 CNS it was 83.5%; with SNB-19 CNS, 41.8%; in the assay on U251 CNS it was 49.5%; in the assay with SK-MEL-5 melanoma, 56.1%. Moreover, the growth in the assay with UACC-62 melanoma is 73.6%; in the assay on LOX IMVI melanoma, 25.9%; with SK-MEL-28 melanoma it was 96.3%; in the assay with SK-MEL-2 melanoma it was 95.2%; in the assay on EKVX NSCLC it was 49.8%; in the assay with SN12C renal, 40.9%. Also, the growth in the assay on UO-31 renal is 28.2%; in the assay on TK-10 renal it was 97.8%; in the assay with ACHN renal it was 22.7%; in the assay on CAKI-1 renal, 40.4%; in the assay on A498 renal it was -6.05% (active); with CCRF-CEM leukemia, 47.1%. Moreover, in the assay with MOLT-4 leukemia, the growth was 15.9%.

Turning to `O=C(CCC(=O)N/N=C/c1ccccc1O)N/N=C/c1ccccc1O`, the growth with HCT-15 colon is 22.5%; with HT29 colon it was 84.1%; in the assay with SNB-75 CNS, 78.6%; with SNB-19 CNS, 57.9%; in the assay with U251 CNS, 26%; in the assay with SK-MEL-5 melanoma, 36.3%. In addition, the growth with UACC-62 melanoma was 24.9%; in the assay on LOX IMVI melanoma it was 21%; in the assay with SK-MEL-28 melanoma, 45.2%; in the assay on SK-MEL-2 melanoma it was 69.7%; with EKVX NSCLC, 41.1%; in the assay with SN12C renal, 70.2%. Also, the growth was 17.4% with UO-31 renal; 44% in the assay with TK-10 renal; 18.7% in the assay with ACHN renal; 27.7% with CAKI-1 renal; 80% in the assay with A498 renal; 25% in the assay with CCRF-CEM leukemia. Moreover, the growth in the assay with MOLT-4 leukemia was 18.1%.

With `COc1ccc2cc(-c3ccc(NC(C)=O)c(=O)o3)ccc2c1`, the growth in the assay on HCT-15 colon is 100%; in the assay with HT29 colon it was 87.9%; in the assay on SNB-75 CNS, 97.4%; in the assay with SNB-19 CNS, 94.1%; in the assay with U251 CNS it was 96%; in the assay on SK-MEL-5 melanoma it was 102%. Moreover, the growth in the assay on UACC-62 melanoma is 94.8%; in the assay with LOX IMVI melanoma, 104%; with SK-MEL-28 melanoma, 104%; with SK-MEL-2 melanoma it was 98.6%; with EKVX NSCLC, 106%; with SN12C renal, 102%. The growth in the assay on UO-31 renal was 77.6%; in the assay with TK-10 renal, 97.4%; in the assay on ACHN renal it was 98.7%; in the assay with CAKI-1 renal, 89.7%; in the assay with A498 renal, 85%; with CCRF-CEM leukemia, 93.1%. Moreover, the growth with MOLT-4 leukemia was 90.9%.

`CCN1CC(=O)N(/N=C2\C(=O)Nc3ccccc32)C1=S`: the growth was 95.1% in the assay on HCT-15 colon; 102% in the assay with HT29 colon; 80.3% with SNB-75 CNS; 91.9% in the assay with SNB-19 CNS; 99.2% with U251 CNS; 79.4% with SK-MEL-5 melanoma. Besides, the growth in the assay with UACC-62 melanoma was 76.4%; in the assay on LOX IMVI melanoma it was 86.5%; with SK-MEL-28 melanoma, 111%; with SK-MEL-2 melanoma, 92.7%; in the assay with EKVX NSCLC, 80.8%; in the assay with SN12C renal, 86.1%. Also, the growth in the assay with UO-31 renal is 60.5%; in the assay on TK-10 renal, 105%; with ACHN renal, 76.9%; in the assay on CAKI-1 renal, 59%; in the assay with A498 renal, 82.4%; in the assay with CCRF-CEM leukemia, 102%. Moreover, in the assay on MOLT-4 leukemia, the growth is 98%.

On to `O=C(c1cc2ccccc2o1)c1nn(-c2ccccc2)/c(=N/N=Cc2cn(-c3ccccc3)nc2-c2cc3ccccc3oc2=O)s1`, for which the growth in the assay on HCT-15 colon is 87.8%; in the assay on HT29 colon, 107%; in the assay with SNB-75 CNS it was 97.2%; in the assay with SNB-19 CNS it was 101%; with U251 CNS, 83.1%; in the assay on PC-3 prostate, 93%. The growth is 102% with SK-MEL-5 melanoma; 97.2% in the assay with UACC-62 melanoma; 100% with SK-MEL-2 melanoma; 92.7% in the assay with EKVX NSCLC; 113% in the assay with SN12C renal; 68.5% with UO-31 renal. Moreover, the growth with TK-10 renal is 107%; in the assay with ACHN renal, 102%; with CAKI-1 renal, 79.1%; in the assay with A498 renal it was 116%; in the assay with CCRF-CEM leukemia it was 92.8%; with MOLT-4 leukemia, 93.3%.

With `COCCNC(=O)c1ccc(-c2nc3ccc4[nH]ncc4c3c3c2CCCC3)cc1`, the growth with HCT-15 colon was 19.3%; in the assay with HT29 colon, 44.5%; with SNB-75 CNS it was -6.65% (active); in the assay with SNB-19 CNS it was 67.7%; in the assay on U251 CNS it was 43.4%; in the assay with PC-3 prostate, 34.8%. Moreover, the growth in the assay on SK-MEL-5 melanoma is 44.8%; with UACC-62 melanoma, 21.4%; with SK-MEL-28 melanoma, 39.6%; with SK-MEL-2 melanoma, 40.2%; with EKVX NSCLC, 45.7%; in the assay on SN12C renal it was 33%. Also, the growth in the assay on UO-31 renal is 8.86% (active); in the assay with TK-10 renal, 38.9%; with ACHN renal it was 14.9%; in the assay on CAKI-1 renal, -4.05% (active); in the assay with A498 renal, -9.26% (active); with CCRF-CEM leukemia, 18.1%. In the assay on MOLT-4 leukemia, the growth was 17.8%.

Consider `C=C1C(=O)O[C@H]2[C@H]1CC/C(COC(=O)NCc1cc[nH]c1)=C\CC[C@@]1(C)O[C@@H]21`, for which the growth with HCT-15 colon is 24.6%; in the assay on HT29 colon it was 42.6%; with SNB-75 CNS it was 70.4%; in the assay with SNB-19 CNS it was 83.2%; with U251 CNS, 68.2%; with SK-MEL-5 melanoma, 91.2%. In addition, the growth in the assay on UACC-62 melanoma is 39.6%; with LOX IMVI melanoma it was 32.3%; in the assay on SK-MEL-28 melanoma, 54.6%; with SK-MEL-2 melanoma, 70.5%; in the assay on EKVX NSCLC it was 61.7%; with SN12C renal, 33.6%. Also, the growth in the assay on UO-31 renal was 58.3%; in the assay with TK-10 renal, 44.1%; in the assay on ACHN renal it was 45.3%; with CAKI-1 renal it was 39.1%; in the assay with A498 renal, 104%; in the assay with CCRF-CEM leukemia it was -15.9% (active). The growth in the assay with MOLT-4 leukemia was 18.6%.

The values are drawn from PubChem BioAssay (NCI).
